Bioassay records deposited in PubChem BioAssay by National Center for Advancing Translational Sciences (NCATS).
Most compounds without a hit are left out; they make up all but 2.2% or so of the library.
S2 tox = Viability Counterscreen for Primary qHTS for Inhibitors of ATXN expression. S2 cells (HEK-293 line with an ATXN2-luciferase reporter) viability, CellTiter-Fluor protease fluorescence, 24 h. Potency, µM (series often up to 56.7 µM), usual class: cytotoxic. 400,000 tested, 0.49% active; also: potency is read from the fitted curve at half-maximal effect; nearly all actives have a fitted effect of over 40% in size
TGFb inhibitor = qHTS for Inhibitors of TGF-b. 410,000 tested, 1.2% active. AID 588855, 2011. HepG2 CAGA-GFP TGF-b/SMAD3 reporter, GFP fluorescence, 18 h; TGF-beta stimulated, 500 pg/mL final. Potency, µM (series often up to 46.1 µM), for inactives: at the highest dose activity, negative = inhibition, usual class: inhibitors; also: potency is read from the fitted curve at half-maximal effect; % is scaled to controls: 0 for no effect and ±100 for the full control effect; nearly all actives have a fitted effect of over 65% in size
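TGF-beta reporter screen: HEPG2 CAGA-GFP, 1% FBS, 500 pg/mL TGF-beta final, 18 h; per-cell GFP summed per well; curves fitted and categorized by class.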
ATXN2 expr inh = Primary qHTS for Inhibitors of ATXN expression. HEK-293 ATXN2-luciferase reporter, luminescence, 24 h. Potency, µM (highest dose often 57 µM), for the others: at the top dose activity change, negative = inhibition, usual class: inhibitors. 360,000 tested, 0.72% active. AID 1745845, 2022; also: potency is read from the fitted curve at half-maximal effect; % is scaled to controls: 0 for no effect and ±100 for the full control effect; nearly all actives have a fitted effect of over 55% in size
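qHTS (up to 57 uM final) was run with 24 h compound exposure of reporter cells at 37 °C. Each well was multiplexed: SteadyGlo luminescence measured ATXN2-luciferase expression after a fluorogenic Gly-Phe-AFC viability readout (25 uM final).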
HepG2 tox = qHTS for Inhibitors of TGF-b: Cytotox Counterscreen. HepG2 CAGA-GFP viability, ATP luminescence, 18 h. Potency, µM (top dose mostly 46.1 µM), without a hit: at the top dose activity change, negative = cytotoxicity, most hits filed as cytotoxic. 410,000 tested, 0.76% active; also: potency is read from the fitted curve at half-maximal effect
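HepG2 CAGA-GFP cells (1000/well, DMEM with 1% FBS) received compound, then TGF-beta at 500 pg/mL final, and were incubated 18 hours at 37 degrees C. Viability was read by CellTiter-Glo luminescence. Media-only wells were set as complete cell-killing and DMSO as no toxicity.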
mIDH1 inhibitor = qHTS for Inhibitors of mutant isocitrate dehydrogenase 1 (IDH1): qHTS; IDH1-R132H enzyme, NADPH consumption, diaphorase/resazurin fluorescence; Potency, µM (series often up to 76.6 µM), inactives show top-dose activity change, negative = inhibition, actives largely listed as inhibitors; 390,000 tested, 0.093% active; also: potency is read from the fitted curve at half-maximal effect; % is scaled to controls: 0 for no effect and ±100 for the full control effect; nearly all actives have a fitted effect of over 65% in size
Target sequence (O75874 whole entry R132H, stated change not applied): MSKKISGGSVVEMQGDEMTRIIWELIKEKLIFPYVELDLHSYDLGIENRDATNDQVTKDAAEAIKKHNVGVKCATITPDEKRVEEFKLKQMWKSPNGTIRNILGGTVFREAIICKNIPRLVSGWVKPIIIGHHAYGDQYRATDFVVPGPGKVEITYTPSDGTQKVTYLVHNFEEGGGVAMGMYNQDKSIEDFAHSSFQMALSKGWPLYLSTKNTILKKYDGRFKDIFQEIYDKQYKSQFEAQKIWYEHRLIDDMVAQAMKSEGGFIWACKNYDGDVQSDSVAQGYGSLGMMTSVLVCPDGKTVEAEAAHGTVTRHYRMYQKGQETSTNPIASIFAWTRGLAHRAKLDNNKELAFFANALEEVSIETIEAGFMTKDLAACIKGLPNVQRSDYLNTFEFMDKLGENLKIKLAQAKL
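IDH1-R132H (0.5 ug/mL dispensed) in pH 7.5 Tris buffer was preincubated 30 min with compound, then given a substrate mix of 0.016 mM NADPH and 2 mM alpha-KG for 80 min at room temperature; remaining NADPH was read by diaphorase/resazurin fluorescence.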
LDHA block = qHTS assay for inhibitors of human lactate dehydrogenase | purified LDHA, NADH/diaphorase-resazurin fluorescence; stronger effect = lower value | activity change, % (values are at about 110 or 230 µM) | 480,000 tested, 0.15% active; in the data active = activity change below about -30%; inconclusive = mostly about -25% to -30%;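 also: plate controls were DMSO wells for no effect and wells without enzyme for full effect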
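Human LDH5 (2 nM) was incubated with 0.06 mM NADH and 0.2 mM pyruvate for 5 min at room temperature in Tris pH 7.4. Remaining NADH was coupled through diaphorase/resazurin, and resorufin fluorescence was read at 0 and 20 min.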
The depositor's hits bear a star; i = inactive; u = inconclusive; x = no result given. Unless noted, calls follow the shape of the dose curve; as a rule, active = well fitted curve in the direction sought with a large enough effect; inconclusive = small, poorly fitted or top-dose-only effect, or another doubt; inactive = no such curve, though single readings can be large; an effect the other way counts as inactive or inconclusive.

SMILES | S2 tox | TGFb inhibitor | ATXN2 expr inh | HepG2 tox | mIDH1 inhibitor | LDHA block
CCOC(=O)c1c(NC(=O)c2ccccc2OCC)sc2c1CCC(CC)C2 (centres undefined) | i | 0.6% | 2.3% | 4.4% | -5.2% | -1.3
Cc1cc(N2CCCC2)nc2ccc(NC(=S)NCCCN3CCC(C)CC3)cc12 | u | u | u | 17.8µM* | 0.1% | -0.8
COc1cc(/C=C/c2ccc3c(Br)cc(Br)c(O)c3n2)ccc1O | u | u | x | -44.6% | 2.2% | 1.7
CCN(CC)CCC(c1ccc(OC)cc1)c1c(OC)cc(OC)c2c(C)cc(=O)oc12 (centres undefined) | x | u | x | 17.8µM* | x | x
OCC[C@H]1C[C@@H](O)[C@H](O)[C@@]2(CCc3ccccc3CO2)O1 | i | 1.2% | -1.4% | 3.2% | 12.0% | -1.9
CCCCCc1cc(=O)oc2c(C(CCN3CCCC3)c3ccc(N(C)C)cc3)c(OC)cc(OC)c12 (centres undefined) | 31.6µM* | u | u | 12.6µM* | -7.2% | 2.5
CCC(C)COC(=O)C(C#N)c1nc2ccccc2nc1N1CCCCC1 (centres undefined) | i | -0.8% | -5.0% | 1.1% | 1.4% | -1.1
CCc1ccc(-c2nc(CN3CCC(C(=O)NCc4ccccc4OC)CC3)c(C)o2)cc1 | x | u | x | 14.1µM* | 6.4% | 0.0
COc1ccc(-n2cccc2/C=C/[N+](=O)[O-])cc1 | x | 17.8µM* | u | -60.5% | 9.5% | 13.4
Cc1ccc(-c2[nH]c3ccccc3c2C(C[N+](=O)[O-])c2ccco2)cc1 (centres undefined) | i | u | 0.0% | 15.8µM* | 5.3% | 3.6
Cc1ncc(CO)c(/C=N/Nc2ccc(C(F)(F)F)cn2)c1O | i | 0.0% | 6.31µM* | -16.1% | 3.7% | 2.9
Cc1cc(NC(c2cccnc2)c2c(C)[nH]c3ccccc23)no1 (centres undefined) | i | u | 18.5% | -54.5% | 1.1% | -1.2
Cc1n[nH]c(C)c1S(=O)(=O)N(CC(=O)NCc1ccccc1Cl)c1ccc(C(C)C)cc1 | 31.6µM* | u | u | -76.1% | -23.4% | -0.4
CCc1ccc(NC(=O)c2ccc(F)c(S(=O)(=O)N(C)C3CCCCC3)c2)cc1 | x | -8.7% | x | 0.8% | 4.8% | -3.3
CC(NC(=O)CC1C=CCC1)c1ccc(Cl)c(Cl)c1 (centres undefined) | x | x | x | x | x | 9.3
COc1cccc(CNC(=O)C(CC(C)C)NC(=O)c2ccccc2C)c1 (centres undefined) | i | 20.7% | -9.7% | 9.0% | 1.3% | -2.7
CN[C@@H]1C[C@H]2O[C@@](C)([C@H]1OC)n1c3ccccc3c3c4c(c5c6ccccc6n2c5c31)C(=O)N[C@H]4O | x | x | 1.22µM* | x | x | x
CCOC(=O)C(=Cc1ccc(OCc2ccc([N+](=O)[O-])cc2)c(OC)c1)C(=O)OCC | 22.4µM* | u | u | -71.6% | -0.6% | -7.7
C/C(N)=C(/C#N)C(=O)CSc1nc2ccccc2c(=O)n1Cc1ccc(F)cc1 | u | 11.2µM* | x | -45.6% | -4.1% | 0.5
Cc1nnc(N2CCCC(C(=O)NCc3ccc(OC(C)C)cc3)C2)c2nn(-c3ccccc3)c(C)c12 (centres undefined) | 15.8µM* | -27.8% | u | -25.1% | 0.0% | -15.4
O=C(NNc1nc2ccc(Cl)cc2s1)c1cc(-c2cccs2)nc2ccccc12 | u | 8.91µM* | 31.6µM* | -60.8% | 8.5% | -6.1
O=C(NCC(c1cccs1)N1CCCCCC1)c1cc(=O)c2ccc(Br)cc2o1 (centres undefined) | x | x | x | x | x | -30.6*
CN(CCOc1cccc2ccccc12)Cc1ccccc1 | i | -18.1% | -1.0% | -1.1% | 7.9% | -17.5
